Results on 20 molecules are retold here after PubChem BioAssay (EPA / NIEHS).

Records with an inconclusive call do not appear. Active and inactive are the calls of the source. How the source made its calls: active means hit-call score of the fitted dose curve at least 0.9, where 1 is the maximum; inconclusive means response in the unintended direction; inactive means score below 0.9.

The target in this assay is Cellular tumor antigen p53 (Homo sapiens) (UniProt P04637). In words: TOX21_p53_BLA_p4_ratio: Tox21 HCT-116 p53 Agonism Beta-lactamase Assay, Ratio, Phase 4 (AID 2283601). The gist of the method: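 HCT116 cells carrying an inducible beta-lactamase reporter were plated at 4000 cells/well, rested 5 h, then exposed to compounds in DMSO (217-fold dilution) for 16 h at 37C. CCF4-AM substrate was loaded 2 h at room temperature; 460/530 nm emission ratio scored gain-of-signal versus DMSO.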
Cellular tumor antigen p53 (Homo sapiens), sequence (P04637 whole entry, looked up): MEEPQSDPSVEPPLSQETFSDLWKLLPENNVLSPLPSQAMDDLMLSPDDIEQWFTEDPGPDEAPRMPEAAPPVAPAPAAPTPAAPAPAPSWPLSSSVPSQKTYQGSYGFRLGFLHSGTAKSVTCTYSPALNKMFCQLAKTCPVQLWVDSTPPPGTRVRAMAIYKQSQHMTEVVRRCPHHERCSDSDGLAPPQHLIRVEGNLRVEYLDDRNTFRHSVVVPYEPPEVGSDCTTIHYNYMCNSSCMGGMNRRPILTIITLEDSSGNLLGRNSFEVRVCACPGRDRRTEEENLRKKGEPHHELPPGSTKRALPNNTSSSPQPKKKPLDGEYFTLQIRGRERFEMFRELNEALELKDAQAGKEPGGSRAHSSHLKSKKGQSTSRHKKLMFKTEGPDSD
Take `CNC(=O)[C@H](Cc1c[nH]c2ccccc12)NC(=O)[C@@H](CC(=O)NO)CC(C)C`: the result was inactive.
For `CCN(CC)CCNC(=O)COc1ccc(OC)cc1`, the result was inactive.
The value for `C1CCCNCCC1` was “inactive”.
For the molecule `O=C(O)COc1ccccc1/C=N/NC(=O)c1ccncc1`, the result was inactive.
The value for `Cc1cc(C)cc([N+](=O)[O-])c1` was “inactive”; that for `CCNC(=O)C1CC(C)CCC1C(C)C` (stereo not given) was “inactive”; that for `O=C(O)CP(=O)(O)O` was “inactive”.
The value for `CCOC(=O)CC(=O)C(=O)OCC` was “inactive”.
The value for `COc1cc(C(=O)NC2CCCNC2)cc(OC)c1OC` (stereo not given) was “inactive”; that for `CN1CCOC(c2ccccc2)c2ccccc2C1` (stereo not given) was “inactive”.
Turning to `CCOC(=O)CCC(=O)O[C@H]1[C@H](O[C@@H]2[C@@H](C)[C@H](O[C@H]3C[C@@](C)(OC)[C@@H](O)[C@H](C)O3)[C@@H](C)C(=O)O[C@H](CC)[C@@](C)(O)[C@H](O)[C@@H](C)C(=O)[C@H](C)C[C@@]2(C)O)O[C@H](C)C[C@@H]1N(C)C`, the result was inactive.
For `CC(C)NC[C@@H](O)COc1cccc2ccccc12` the value was “inactive”.
The value for `CCN(C)C(=O)Oc1cccc([C@H](C)N(C)C)c1` was “inactive”; that for `OCCOc1ccc(OCCO)cc1` was “inactive”.
For the molecule `CN1CCc2c(c3ccccc3n2Cc2ccccc2)C1`, the outcome was inactive.
Consider `Cc1ccc(/C(=C\CN2CCCC2)c2ccccn2)cc1`, for which the result was inactive.
The value for `Cc1cc(O)ccc1O` was “inactive”; that for `Cc1cc(=O)c(C(=O)N[C@@H](C(=O)N[C@@H]2C(=O)N3C(C(=O)O)=C(CSc4nnnn4C)CS[C@H]23)c2ccc(O)cc2)c[nH]1` was “inactive”; that for `S=C(SSSSSSC(=S)N1CCCCC1)N1CCCCC1` was “inactive”.
Regarding `COc1ccc(-c2cc(C(F)F)nn2-c2ccc(S(N)(=O)=O)cc2)cc1F`, the outcome was inactive.
